Experimental findings from PubChem BioAssay (NCATS) are described below.

The target of assay [1] is Cytochrome P450 1A2 (Homo sapiens) (UniProt P05177). The experiment in a line: p450-cyp1a2 (AID 410; calls by dose curve; further: potency means the concentration at half of the fitted maximal effect). A digest of the protocol: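 O-Demethylation of luciferin 6' methyl ether by human CYP1A2 is monitored as luciferase luminescence. Substrate sits at Km (100uM); enzyme is 20nM. Values are scaled to 57 uM furafylline as maximal inhibition.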
The nature of assay [2]: Stat Signaling Pathway (AID 446; active means well fitted curve in either direction with a large enough effect, not every such curve was filed as active;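 further: ME-180 cervical cancer cells given 40 pM IL-6 alongside compound; SIE-controlled beta-lactamase reporter measured as 460/530 nm FRET emission ratio; on the % scale 0 is the no-effect control and ±100 the full control effect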). As to conditions: ME-180 (cervical carcinoma) SIE beta-lactamase reporter, IL-6 stimulated, 5 h; at 17.2 µM (top of the series) unless noted. A digest of the protocol: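 FRET read-out (405 nm excitation, 460/530 nm emission) of a beta-lactamase reporter under a STAT-inducible element in ME-180 cervical carcinoma cells. Cells with compound receive 40 pM IL-6 for 5 h. Values are normalised to AC90 stimulation and AC90 JAK-inhibitor controls.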

The target in assay [3] is Glucocorticoid receptor (Homo sapiens) (UniProt P04150). The experiment in a line: GR-GFP Redistribution (AID 450;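 active means compounds whose dose series gives a full or clear partial fitted curve of increased nuclear translocation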; further: potency means the concentration at half of the fitted maximal effect).
For assay [4] the target is unchanged. The assay is described as follows: GR-EFC Redistribution (AID 451; calls by dose curve; further: potency means the concentration at half of the fitted maximal effect). Conditions: CHO-K1 GR-EFC translocation, beta-gal luminescence, 2 h. Summed up:
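Translocation of GR-ED fusion to nuclear EA restores b-gal, read by luminescence after 1 h room-temperature detection. Engineered CHO-K1 biosensor cells, 1,000/well, exposed 2 h at 37 C to titrations up to 46 uM final.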

In assay [5] the target is 3',5'-cyclic-AMP phosphodiesterase 4B (Homo sapiens) (UniProt Q07343). The assay is described as follows: qHTS Assay for Inhibitors of PDE-IV (AID 607; active means well fitted activation curve with a large enough effect in the main read-out, with a control signal flat, not every such curve was filed as active; further: % of control where 0% means no effect). A digest of the protocol:
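Cell-based read-out of cAMP via a modified cyclic nucleotide-gated channel and membrane potential dye (535/590 nm) in HEK293 cells expressing PDE4 endogenously. Compounds tested up to 22.9 uM final; 100 uM RO 20-1724 reference.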
For orientation: Quantitative high-throughput screening tests each substance at several concentrations.

The target in assay [6] is Guanine nucleotide-binding protein G(i) subunit alpha-1 (Homo sapiens) (UniProt P63096). The experiment in a line: qHTS Assay for Inhibitors of RGS12 GoLoco Motif Activity (Green Fluorophore) (AID 879).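 Further: 0% = labeled peptide with Gαi1 and full inhibition = labeled peptide alone without protein; negative values mean loss of peptide binding seen as reduced polarization.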 Summed up: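 A drop in FITC polarization marked displacement of the FITC-tagged RGS12 GoLoco peptide (10 nM) from Gαi1 (50 nM). Compounds were incubated 10 min at room temperature in Tris pH 7.5 buffer containing 150 mM NaCl, 0.1 mM GDP and 0.05% NP40; unlabeled peptide titration served as control.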

For assay [7], the target named is Cytochrome P450 3A4 (Homo sapiens) (UniProt P08684). The experiment in a line: qHTS Assay for Inhibitors and Substrates of Cytochrome P450 3A4 (AID 884). Further: nearly all actives have a fitted effect of over 50% in size. Further: potency means the concentration at half of the fitted maximal effect. A digest of the protocol: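 Luminescent readout of luciferin produced by CYP3A4 (20 nM) dealkylation of Luciferin-PPXE, 25 uM (its KM). NADPH-driven reaction ran 60 min at RT after 10 min compound preincubation; data scaled to 57 uM ketoconazole as 100% inhibition.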

For assay [8] the target is unchanged. The assay is described as follows: qHTS Assay for Activators of Cytochrome P450 3A4 (AID 885). Further: nearly all actives have a fitted effect of over 65% in size. Further: potency means the concentration at half of the fitted maximal effect. A digest of the protocol:
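Luminescent readout of luciferin formed from 25 uM Luciferin-PPXE (KM level) by 20 nM CYP3A4 in 200 mM KPO4, with 60 min NADPH-driven reaction at room temperature after 10 min compound exposure. Ketoconazole (57 uM) defined 100% inhibition.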

Assay [9] deals with Pyruvate kinase (Leishmania mexicana) (UniProt Q27686). The assay is described as follows: qHTS Validation Assay for Inhibitors of Leishmania Mexicana Pyruvate Kinase (AID 945).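 Further: 0% = DMSO only neutral control wells.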 Summed up: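 Eight-point qHTS titrations in triplicate, data normalized to DMSO neutral control. Reaction: 0.2 nM LmPYK E451W mutant, 0.5 mM PEP, 0.1 mM ADP, 7 mM MgCl2, pH 7.2, one hour at room temperature; luminescent ATP detection.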

Assay [10] deals with Pyruvate kinase PKM (Homo sapiens) (UniProt P14618). The experiment in a line: qHTS Assay for Activators of Human Muscle Pyruvate Kinase (AID 954; active means well fitted curve in the direction sought with a large enough effect, not every such curve was filed as active;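 further: 0% = uninhibited enzyme and -100% = no enzyme or full thiadiazolimine inhibition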). Summed up: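 ATP production by PKM2 detected via luciferase luminescence after 1 h room-temperature reaction (0.1 nM enzyme, PEP at Km 0.5 mM, ADP 0.1 mM, pH 7.2 imidazole buffer). Inhibition scaled to no-enzyme control; activation referenced to 0.3 nM enzyme wells.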

The target in assay [11] is Alpha-galactosidase A (Homo sapiens) (UniProt P06280). The experiment in a line: Counterscreen for Glucocerebrosidase Inhibitors: qHTS Assay for Human alpha-Galactosidase at pH 4.5 (AID 992). Further: 0% is about no effect. A digest of the protocol:
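Fluorogenic 1536-well qHTS at pH 4.5 (citrate, Tween-20): 2 nM enzyme, 80 uM 4-MU-alpha-galactoside, 20 min room temperature, NaOH/glycine stop. Titration 0.7 nM to 77 uM, data normalized to no-enzyme and full-activity controls, Hill-fitted AC50.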

The target of assay [12] is alpha-glucosidase (Oryza sativa, rice) (UniProt Q653V4). The experiment in a line: Counterscreen for Glucocerebrosidase Inhibitors: qHTS Assay for Rice alpha-Glucosidase at pH 5.0 (AID 997).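 Further: 0% = full activity with enzyme and -100% = basal without enzyme.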 Summed up:
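Endpoint fluorogenic assay at pH 5.0: compounds (0.7 nM to 77 uM) titrated against 4 nM rice enzyme and 400 uM 4-MU-alpha-glucoside for 20 min at room temperature; NaOH/glycine stop, read ex 365/em 440 nm, Hill-fitted AC50.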
(In general: A counterscreen serves to expose hits that act by an unwanted route or on another target.)

The target of assay [13] is Mitogen-activated protein kinase 10 (Mus musculus) (UniProt Q61831). The experiment in a line: JNK3 AlphaScreen Assay (AID 530; active means well fitted curve in either direction with a large enough effect, not every such curve was filed as active;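 further: kinase came from lysate of stimulated human HepG2 cells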; further: potency means the concentration at half of the fitted maximal effect). A digest of the protocol:
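qHTS titrations with 15 min compound pre-incubation before adding ATP (10 uM final). Read-out: AlphaScreen of Ser73-phosphorylated biotin-GST-cJun using HepG2 lysate JNK3 activated by IL-1β and TNFα.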
In general terms: In Alpha technology, singlet oxygen from a donor bead excites a nearby acceptor bead.

The target of assay [14] is Cytochrome P450 2D6 (Homo sapiens) (UniProt P10635). The experiment in a line: qHTS Assay for Inhibitors and Substrates of Cytochrome P450 2D6 (AID 891). Further: nearly all actives have a fitted effect of over 60% in size. Further: potency means the concentration at half of the fitted maximal effect. A digest of the protocol: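 Luminescent read-out of luciferin formed by 5 nM human CYP2D6 demethylating 30 uM Luciferin-ME EGE (Km level) over 60 min at room temperature after NADPH regeneration addition. Data normalized to full inhibition by 1.43 uM quinidine.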

In assay [15] the target is Ubiquitin carboxyl-terminal hydrolase 1 (Homo sapiens) (UniProt O94782). The experiment in a line: Inhibitors of USP1/UAF1: Pilot qHTS (AID 504865).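 Further: rhodamine fluorescence freed from ubiquitin-rhodamine substrate followed over time; top concentration of the series differs between compounds; on the % scale 0 is the no-effect control and ±100 the full control effect; nearly all actives have a fitted effect of over 35% in size.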 A digest of the protocol:
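USP1/UAF1 complex (1nM) preincubated with compound 15 min at room temperature, then Ub-Rho substrate (150nM final) added. Fluorescence read kinetically at 480/540 nm, 6 reads every 60 seconds. Buffer: 50mM HEPES pH 7.8, 0.5mM EDTA, 0.1 mg/ml BSA, 1mM TCEP, 0.01% Tween-20.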

Assay [16] has as its target DNA dC->dU-editing enzyme APOBEC-3G (Homo sapiens) (UniProt Q9HC16). The assay is described as follows: qHTS for inhibitors of Vif-A3G interactions: Validation (AID 588379). Further: 0% is about no effect. A digest of the protocol: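 Yellow fluorescence (Ex 488, Em 500-530) of Vif-coexpressing HeLa A3G-eYFP cells, scanned by Acumen cytometer, reports blocked A3G degradation. Cells plated at 700/well overnight at 37 deg C before compound addition, then a further overnight compound incubation at 37 deg C.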

Assay [17] addresses Cytochrome P450 2C9 (Homo sapiens) (UniProt P11712). The experiment in a line: qHTS Assay for Inhibitors and Substrates of Cytochrome P450 2C9 (AID 883). Further: nearly all actives have a fitted effect of over 60% in size. Further: potency means the concentration at half of the fitted maximal effect. A digest of the protocol: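 Inhibition of CYP2C9 is scored as loss of luminescence, with 57uM sulphaphenazole defining 100% inhibition. Substrate Luciferin-H is used at 100uM, equal to its KM; enzyme at 10nM in 25mM KPO4, 60 min at 37C with NADPH regeneration.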

The target in assay [18] is Cytochrome P450 2C19 (Homo sapiens) (UniProt P33261). The experiment in a line: qHTS Assay for Inhibitors and Substrates of Cytochrome P450 2C19 (AID 899). Further: nearly all actives have a fitted effect of over 60% in size. Further: potency means the concentration at half of the fitted maximal effect. On activity, negative = inhibition: on the % scale 0 is the no-effect control and ±100 the full control effect. Summed up: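 5nM enzyme + 10uM Luciferin-H EGE (=KM), 50mM KPO4; cpd pin-transferred, 10 min 37C; NADPH regen, 60 min 37C; stopped w/ luciferin detection reagent, 20 min; luminescence. Normalized to 57uM ketoconazole (AC100).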

Structures are written as SMILES. A number with no mark means an inactive call. Records with an inconclusive call do not appear. Calls of active or inactive are those of the source. Unless noted, the call rests on the fitted dose curve; in most records, active means well fitted curve in the direction sought with a large enough effect; inconclusive means small, poorly fitted or top-dose-only effect, or another doubt; inactive means no such curve, though single readings can be large; an effect the other way counts as inactive or inconclusive. Where a SMILES comes first, the peptide text is derived from it. Some results are limits rather than exact numbers.

Chain of Glucocorticoid receptor (Homo sapiens) (P04150 whole entry, looked up): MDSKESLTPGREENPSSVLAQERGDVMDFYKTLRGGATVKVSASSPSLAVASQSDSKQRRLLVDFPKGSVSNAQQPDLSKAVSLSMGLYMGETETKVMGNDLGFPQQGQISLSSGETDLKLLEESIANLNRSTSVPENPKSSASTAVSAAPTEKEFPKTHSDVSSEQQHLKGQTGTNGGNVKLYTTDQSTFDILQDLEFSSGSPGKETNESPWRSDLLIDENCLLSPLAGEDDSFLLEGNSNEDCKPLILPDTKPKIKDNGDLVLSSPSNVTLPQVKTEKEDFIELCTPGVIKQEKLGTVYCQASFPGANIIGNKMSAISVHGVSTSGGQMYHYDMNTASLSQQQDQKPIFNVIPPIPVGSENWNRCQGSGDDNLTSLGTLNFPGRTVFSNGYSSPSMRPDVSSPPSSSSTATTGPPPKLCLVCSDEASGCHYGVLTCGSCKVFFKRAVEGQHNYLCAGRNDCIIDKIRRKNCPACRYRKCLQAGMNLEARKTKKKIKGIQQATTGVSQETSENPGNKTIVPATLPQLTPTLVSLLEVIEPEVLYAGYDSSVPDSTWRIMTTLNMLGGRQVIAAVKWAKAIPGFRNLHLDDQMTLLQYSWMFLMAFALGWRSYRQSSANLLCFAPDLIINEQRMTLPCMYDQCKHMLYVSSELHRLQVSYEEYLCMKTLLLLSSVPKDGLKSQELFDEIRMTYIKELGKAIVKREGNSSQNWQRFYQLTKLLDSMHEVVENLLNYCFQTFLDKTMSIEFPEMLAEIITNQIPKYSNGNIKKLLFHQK
Chain of Cytochrome P450 2C9 (Homo sapiens) (P11712 whole entry, looked up): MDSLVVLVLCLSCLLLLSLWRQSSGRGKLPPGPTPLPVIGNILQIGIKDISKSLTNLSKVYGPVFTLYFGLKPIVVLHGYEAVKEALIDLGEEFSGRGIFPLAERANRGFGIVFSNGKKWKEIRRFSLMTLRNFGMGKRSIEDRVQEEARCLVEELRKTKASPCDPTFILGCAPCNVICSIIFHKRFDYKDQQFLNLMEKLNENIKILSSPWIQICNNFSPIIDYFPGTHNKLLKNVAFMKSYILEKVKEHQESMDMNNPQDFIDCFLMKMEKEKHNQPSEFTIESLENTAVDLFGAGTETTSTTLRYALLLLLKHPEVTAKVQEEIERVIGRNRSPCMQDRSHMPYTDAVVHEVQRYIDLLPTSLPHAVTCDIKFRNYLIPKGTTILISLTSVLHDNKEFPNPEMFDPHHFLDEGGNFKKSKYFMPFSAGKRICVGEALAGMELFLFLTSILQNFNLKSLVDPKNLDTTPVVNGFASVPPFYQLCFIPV
Chain of 3',5'-cyclic-AMP phosphodiesterase 4B (Homo sapiens) (Q07343 whole entry, looked up): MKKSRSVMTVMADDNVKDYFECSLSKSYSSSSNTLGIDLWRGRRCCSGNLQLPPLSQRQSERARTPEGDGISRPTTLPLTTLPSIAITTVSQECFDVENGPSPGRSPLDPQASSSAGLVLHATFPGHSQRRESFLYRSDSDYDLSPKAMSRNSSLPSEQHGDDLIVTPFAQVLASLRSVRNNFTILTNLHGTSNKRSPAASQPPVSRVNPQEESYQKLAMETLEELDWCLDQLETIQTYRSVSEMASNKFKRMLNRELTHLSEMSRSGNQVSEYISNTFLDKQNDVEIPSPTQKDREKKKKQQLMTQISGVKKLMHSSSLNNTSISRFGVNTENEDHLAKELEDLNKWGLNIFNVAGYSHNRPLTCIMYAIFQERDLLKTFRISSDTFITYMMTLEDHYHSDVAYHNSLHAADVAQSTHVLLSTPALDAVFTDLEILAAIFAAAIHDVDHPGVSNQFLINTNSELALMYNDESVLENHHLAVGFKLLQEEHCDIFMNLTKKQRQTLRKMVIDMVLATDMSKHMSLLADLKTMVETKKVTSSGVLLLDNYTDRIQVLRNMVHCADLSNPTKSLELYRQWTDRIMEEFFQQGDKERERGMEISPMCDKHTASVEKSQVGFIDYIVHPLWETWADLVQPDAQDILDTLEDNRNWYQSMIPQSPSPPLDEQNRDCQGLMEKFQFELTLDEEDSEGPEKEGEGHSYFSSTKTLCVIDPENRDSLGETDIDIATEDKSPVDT
Chain of Cytochrome P450 2D6 (Homo sapiens) (P10635 whole entry, looked up): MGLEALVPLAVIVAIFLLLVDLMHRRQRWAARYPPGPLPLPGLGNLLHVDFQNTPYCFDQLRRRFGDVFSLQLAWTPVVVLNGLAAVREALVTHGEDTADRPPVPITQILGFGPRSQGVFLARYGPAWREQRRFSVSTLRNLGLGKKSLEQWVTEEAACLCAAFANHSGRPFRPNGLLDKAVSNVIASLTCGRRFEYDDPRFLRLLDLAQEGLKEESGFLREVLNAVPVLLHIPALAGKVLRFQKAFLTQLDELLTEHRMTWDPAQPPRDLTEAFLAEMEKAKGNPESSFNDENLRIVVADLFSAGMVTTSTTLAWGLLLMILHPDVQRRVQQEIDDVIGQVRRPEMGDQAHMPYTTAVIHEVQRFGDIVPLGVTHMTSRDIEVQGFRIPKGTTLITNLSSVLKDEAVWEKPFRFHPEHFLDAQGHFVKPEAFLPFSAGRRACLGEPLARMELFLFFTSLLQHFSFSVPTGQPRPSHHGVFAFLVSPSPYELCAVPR
Chain of Cytochrome P450 3A4 (Homo sapiens) (P08684 whole entry, looked up): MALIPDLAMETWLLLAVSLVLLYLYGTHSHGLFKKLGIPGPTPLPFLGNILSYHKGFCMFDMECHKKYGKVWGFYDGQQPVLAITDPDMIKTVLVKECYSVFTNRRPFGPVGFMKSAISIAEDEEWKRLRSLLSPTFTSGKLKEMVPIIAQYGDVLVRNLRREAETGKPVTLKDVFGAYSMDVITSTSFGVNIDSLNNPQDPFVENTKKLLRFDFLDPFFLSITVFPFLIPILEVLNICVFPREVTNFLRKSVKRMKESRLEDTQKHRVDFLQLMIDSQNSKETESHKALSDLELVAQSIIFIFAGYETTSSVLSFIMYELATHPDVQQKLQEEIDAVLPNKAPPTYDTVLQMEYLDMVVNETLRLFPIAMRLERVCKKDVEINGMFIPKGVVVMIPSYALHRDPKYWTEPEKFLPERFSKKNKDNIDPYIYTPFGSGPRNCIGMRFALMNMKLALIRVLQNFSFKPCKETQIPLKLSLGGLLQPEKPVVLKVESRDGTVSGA
Chain of Cytochrome P450 1A2 (Homo sapiens) (P05177 whole entry, looked up): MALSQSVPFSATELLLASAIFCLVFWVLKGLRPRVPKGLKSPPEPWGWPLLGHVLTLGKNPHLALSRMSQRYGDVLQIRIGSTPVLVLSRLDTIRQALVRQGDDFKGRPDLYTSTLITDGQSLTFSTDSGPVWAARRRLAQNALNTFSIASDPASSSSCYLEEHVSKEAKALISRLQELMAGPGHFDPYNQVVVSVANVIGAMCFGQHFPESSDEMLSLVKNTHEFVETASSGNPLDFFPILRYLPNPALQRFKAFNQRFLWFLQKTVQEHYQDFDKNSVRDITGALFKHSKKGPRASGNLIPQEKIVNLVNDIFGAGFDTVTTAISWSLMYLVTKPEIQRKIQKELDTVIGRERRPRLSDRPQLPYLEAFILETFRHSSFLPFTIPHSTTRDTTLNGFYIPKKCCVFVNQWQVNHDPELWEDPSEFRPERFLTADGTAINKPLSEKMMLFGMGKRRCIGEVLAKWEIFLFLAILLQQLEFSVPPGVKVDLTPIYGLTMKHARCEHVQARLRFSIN
Chain of Cytochrome P450 2C19 (Homo sapiens) (P33261 whole entry, looked up): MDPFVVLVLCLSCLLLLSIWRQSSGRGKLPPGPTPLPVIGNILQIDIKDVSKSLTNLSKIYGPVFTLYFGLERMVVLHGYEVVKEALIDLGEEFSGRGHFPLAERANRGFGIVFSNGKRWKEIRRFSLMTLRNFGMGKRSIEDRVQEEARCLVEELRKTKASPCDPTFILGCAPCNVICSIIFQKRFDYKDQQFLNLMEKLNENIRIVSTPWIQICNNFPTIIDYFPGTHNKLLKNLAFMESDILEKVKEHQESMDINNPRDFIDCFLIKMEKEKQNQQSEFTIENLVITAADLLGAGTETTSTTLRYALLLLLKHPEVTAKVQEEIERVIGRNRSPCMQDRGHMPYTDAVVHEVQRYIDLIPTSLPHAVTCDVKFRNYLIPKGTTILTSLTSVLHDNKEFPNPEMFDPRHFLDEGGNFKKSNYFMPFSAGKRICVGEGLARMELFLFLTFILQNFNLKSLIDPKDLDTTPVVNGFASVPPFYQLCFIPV
Chain of DNA dC->dU-editing enzyme APOBEC-3G (Homo sapiens) (Q9HC16 whole entry, looked up): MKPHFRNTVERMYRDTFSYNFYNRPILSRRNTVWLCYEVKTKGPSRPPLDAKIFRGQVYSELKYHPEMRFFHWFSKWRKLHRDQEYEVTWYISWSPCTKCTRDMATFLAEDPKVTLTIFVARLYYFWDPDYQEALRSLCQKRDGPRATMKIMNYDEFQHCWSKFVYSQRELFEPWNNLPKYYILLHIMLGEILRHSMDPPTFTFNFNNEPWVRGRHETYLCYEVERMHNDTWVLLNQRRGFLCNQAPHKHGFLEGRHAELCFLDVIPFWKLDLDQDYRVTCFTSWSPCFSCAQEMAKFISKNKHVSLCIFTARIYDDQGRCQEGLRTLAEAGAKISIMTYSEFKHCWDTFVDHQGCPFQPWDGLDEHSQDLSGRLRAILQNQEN
Chain of Pyruvate kinase PKM (Homo sapiens) (P14618 whole entry, looked up): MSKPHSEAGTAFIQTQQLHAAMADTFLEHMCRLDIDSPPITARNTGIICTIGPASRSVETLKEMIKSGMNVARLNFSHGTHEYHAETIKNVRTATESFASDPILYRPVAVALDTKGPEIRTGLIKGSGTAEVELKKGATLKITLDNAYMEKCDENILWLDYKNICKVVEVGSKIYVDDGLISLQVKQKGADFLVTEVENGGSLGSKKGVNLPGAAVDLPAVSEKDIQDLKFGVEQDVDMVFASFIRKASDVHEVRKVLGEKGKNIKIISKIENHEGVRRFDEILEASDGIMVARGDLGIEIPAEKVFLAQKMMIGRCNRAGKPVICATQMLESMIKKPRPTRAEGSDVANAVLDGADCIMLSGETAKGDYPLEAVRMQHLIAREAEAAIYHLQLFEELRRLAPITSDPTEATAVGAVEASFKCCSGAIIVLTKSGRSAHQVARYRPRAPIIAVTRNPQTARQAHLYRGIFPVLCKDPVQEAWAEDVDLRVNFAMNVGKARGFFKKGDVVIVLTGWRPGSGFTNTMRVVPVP

In the case of `C=CCN1CCc2c(cc(O)c(O)c2Br)[C@H](c2ccccc2)C1`, the Potency in assay [1] was 12.6 µM (active); in [3] it was more than 46 µM; in assay [4], more than 46 µM; in [8], 20 µM (active). Moreover, in assay [2], the activity, negative = inhibition was 7.2% [at 38 µM]. The Potency entry in assay [5], in assay [7] and in [9] was “inactive” throughout. Moreover, the outcome in assay [6], in [10], in assay [11] and in [12] was inactive.

As to `CN(CCc1ccc(Cl)c(Cl)c1)CCN1CCCCCC1`, the Potency is 31.6 µM (active) in assay [1], more than 46 µM in [3], more than 46 µM in assay [4] and 0.126 µM (active) in assay [14]. For the same compound, the Potency entry in assay [13], in [8] and in assay [15] was “inactive” throughout. Besides, the outcome in assay [16] was inactive.

With `O[C@@H]1CC[C@H]2Cc3ccccc3N=C21`, the Potency in assay [1] was 15.8 µM (active); in assay [3], more than 46 µM; in assay [4] it was more than 46 µM. The Potency result in assay [13], in assay [5], in [17] and in [18] was “inactive” in each case.

As to `N[C@@H](Cc1c[nH]c2ccccc12)C(=O)NCC(=O)O` (H-Trp-Gly-OH), the Potency result in [1], in assay [13], in [5], in assay [17], in assay [14] and in assay [18] was “inactive” in each case. Besides, the Potency in [3] and in [4] was more than 46 µM in each case.

`O=c1cc(-c2ccc(O)cc2O)oc2ccccc12`: the Potency in [1] is 1.26 µM (active); in assay [3], more than 46 µM; in assay [4], more than 46 µM; in assay [17], 5.01 µM (active); in assay [7] it was 3.16 µM (active). In addition, the Potency entry in assay [13], in assay [5], in assay [8] and in assay [14] was “inactive” throughout. Further, the call in assay [16] was inactive.

For the compound `COc1cccc2oc(-c3ccc(O)cc3)cc(=O)c12`, the Potency was 0.398 µM (active) in assay [1]; more than 46 µM in assay [3]; more than 46 µM in assay [4]; 12.6 µM (active) in assay [17]; 15.8 µM (active) in assay [7]; 10 µM (active) in assay [18]. Besides, the Potency result in assay [13] and in [8] was “inactive” in each case. In addition, the call in assay [16] was inactive.

For the compound `C=CC1=C(C)C2=Cc3c(C=C)c(C)c4[n]3[Sn+2][n]3c(c(C)c(CCC(=O)O)c3=CC3=NC(=C4)C(C)=C3CCC(=O)O)=CC1=N2`, the Potency in assay [1] is 39.8 µM (active); in assay [3], more than 46 µM; in [4], more than 46 µM; in assay [13] it was 1 µM [activator] (active); in [14], 1.26 µM (active). Further, in [16], the outcome was inactive.

On to `Cn1ccc(O)c(C#N)c1=O`, for which the Potency entry in assay [1], in [13], in [5], in [17], in assay [7] and in assay [14] was “inactive” each time. Further, the Potency entry in assay [18] was “inactive”. Moreover, the Potency in assay [3] and in assay [4] was more than 46 µM each time. Further, in assay [16], the call was inactive.

In the case of `O=C1C=CC2=C3c4cc(O)c(O)cc4C[C@@]3(O)COC2=C1O`, the Potency in assay [1] is 39.8 µM (active); in [3], more than 46 µM; in assay [4] it was more than 46 µM; in [13], 0.501 µM (active); in assay [14], 25.1 µM (active); in [18], 6.31 µM (active).

As to `COc1ccc2oc(-c3ccc(O)cc3)cc(=O)c2c1`, the Potency in assay [1] is 0.316 µM (active); in assay [3], more than 46 µM; in assay [4] it was more than 46 µM; in assay [17] it was 2.51 µM (active); in assay [7], 3.98 µM (active); in assay [14] it was 25.1 µM (active). Also, the Potency entry in assay [5] and in assay [8] was “inactive” throughout. For the same compound, the compound was called inactive in [16].
